Experimental findings from PubChem BioAssay (NCI) are described below.

Test systems include NCI-H23 lung; NCI-H226 lung; NCI-H322M lung; HOP-62 NSCLC; NCI-H460 lung; HOP-92 NSCLC; NCI-H522 lung; A549/ATCC NSCLC; 786-0 renal; COLO 205 colon; DU-145 prostate; K-562 leukemia; MALME-3M melanoma; MDA-MB-231 breast; SF-268 CNS; SF-295 CNS; SF-539 CNS; UACC-257 melanoma; M14 melanoma; RXF 393 renal.
Assay in all cases: NCI-60 one-dose screen, 48 h (100 = growth as untreated, 0 = no growth, -100 = all killed)
What all share (details): 10 µM

Structures are written as SMILES. The panel holds about 83,000 compounds, 20% with a hit somewhere; the sample as a whole holds those more often.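 Cell lines were cultured in 96-well plates, exposed to a single compound concentration, and assessed for percent growth 48 hours later.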 Unmarked numbers belong to inactive results. Calls of active or inactive are those of the source. How the source made its calls: active means growth percent below 10; inactive means the rest.

On to `Cc1cccc(-c2nc(Nc3ccccc3C(=O)O)c3ccccc3n2)c1`, for which the growth in the experiment with NCI-H23 lung was 20.8%; in the experiment with NCI-H226 lung it was 36.1%; with NCI-H322M lung, 48.7%; with HOP-62 NSCLC, 46.2%; in the experiment with NCI-H460 lung, 19.1%; in the experiment on HOP-92 NSCLC it was -5.02% (active). Also, the growth in the experiment on NCI-H522 lung is 59.9%; with A549/ATCC NSCLC it was 43.6%; with 786-0 renal it was 25%; in the experiment with COLO 205 colon, 121%; in the experiment with DU-145 prostate it was 50.5%; in the experiment with K-562 leukemia, 28.7%. Also, the growth with MALME-3M melanoma was 37.2%; in the experiment with MDA-MB-231 breast it was 66.1%; in the experiment with SF-268 CNS it was 37.5%; in the experiment with SF-295 CNS, 27.1%; in the experiment with SF-539 CNS it was 47.7%; with UACC-257 melanoma it was 49.2%. The growth in the experiment with M14 melanoma was 25.2%.

With `O=C(NO)c1ccc(Cn2ccc3c(NCc4ccccc4)ncnc32)cc1`, the growth with NCI-H23 lung is -74.3% (active); in the experiment with NCI-H226 lung, 23.8%; with NCI-H322M lung, 30.2%; in the experiment on HOP-62 NSCLC, 12.7%; with NCI-H460 lung, 11.1%; in the experiment with HOP-92 NSCLC, -19% (active). Also, the growth with NCI-H522 lung is -51.5% (active); with A549/ATCC NSCLC, 28.1%; with 786-0 renal, 22.7%; in the experiment with COLO 205 colon it was -60.1% (active); with DU-145 prostate, 10.3%; with K-562 leukemia, 12.2%. The growth with MALME-3M melanoma was -5.08% (active); with MDA-MB-231 breast it was -18% (active); with SF-268 CNS, 19%; with SF-295 CNS, -68.2% (active); in the experiment with SF-539 CNS, -71.1% (active); in the experiment on UACC-257 melanoma it was -20.8% (active). Besides, the growth with M14 melanoma is -9.73% (active).

Regarding `COc1ccc(-c2nc(-c3ccccc3)c(-c3ccccc3)n2-c2ccc(S(=O)(=O)Nc3ncccn3)cc2)cc1OC`, the growth with NCI-H23 lung is 94.8%; with NCI-H226 lung, 75.1%; in the experiment on NCI-H322M lung it was 77.4%; in the experiment on HOP-62 NSCLC it was 76.9%; with NCI-H460 lung, 95.6%; in the experiment on HOP-92 NSCLC, 56.6%. Further, the growth in the experiment with NCI-H522 lung is 89%; in the experiment with A549/ATCC NSCLC, 87.6%; in the experiment on 786-0 renal, 64.6%; in the experiment on COLO 205 colon, 133%; in the experiment on DU-145 prostate, 89%; with K-562 leukemia, 76.8%. Also, the growth is 106% in the experiment with MALME-3M melanoma; 62.2% in the experiment with MDA-MB-231 breast; 82.9% in the experiment with SF-268 CNS; 46.5% in the experiment on SF-295 CNS; 67.2% in the experiment on SF-539 CNS; 113% in the experiment on UACC-257 melanoma. Also, the growth with M14 melanoma is 93.9%.

`COc1ccc(C=CC(=O)c2ccc(-n3c(C)nc4c(cnn4-c4ccccc4)c3=O)cc2)cc1`: the growth with NCI-H23 lung was 72.4%; in the experiment on NCI-H226 lung it was 70.6%; in the experiment with NCI-H322M lung it was 107%; with HOP-62 NSCLC, 80.5%; in the experiment on NCI-H460 lung, 97.8%; with HOP-92 NSCLC, 97.3%. For the same compound, the growth is 57.4% with NCI-H522 lung; 90.8% in the experiment on A549/ATCC NSCLC; 84.6% in the experiment on 786-0 renal; 116% with COLO 205 colon; 83.2% in the experiment on DU-145 prostate; 12.4% with K-562 leukemia. Also, the growth is 60.6% with MALME-3M melanoma; 84.4% in the experiment on RXF 393 renal; 92.4% in the experiment on SF-268 CNS; 65.6% with SF-295 CNS; 77.6% in the experiment on SF-539 CNS; 74.6% in the experiment on UACC-257 melanoma. In addition, the growth in the experiment on M14 melanoma was 53.1%.

As to `O=C(Cn1cc(CSc2nnc3oc4ccccc4n23)nn1)Nc1cccc(Cl)c1`, the growth is 60.2% in the experiment on NCI-H23 lung; 65% in the experiment with NCI-H226 lung; 84.1% in the experiment on NCI-H322M lung; 72.9% with HOP-62 NSCLC; 91.1% with NCI-H460 lung; 52.1% in the experiment with HOP-92 NSCLC. Moreover, the growth in the experiment on NCI-H522 lung is 47.6%; in the experiment on A549/ATCC NSCLC it was 62.9%; in the experiment on 786-0 renal, 93.3%; with COLO 205 colon, 97.8%; with DU-145 prostate, 85.6%; in the experiment with MALME-3M melanoma, 72.8%. The growth in the experiment on MDA-MB-231 breast was 63.4%; with RXF 393 renal, 76.8%; in the experiment with SF-268 CNS, 71.8%; with SF-295 CNS, 66.8%; with SF-539 CNS it was 70.6%; in the experiment on UACC-257 melanoma, 71%. The growth with M14 melanoma was 87.8%.

For `COc1ccc2nc(Cl)c(-c3cc(-c4ccccc4)nc(=S)[nH]3)cc2c1`, the growth was 72.6% in the experiment on NCI-H23 lung; 80.2% in the experiment with NCI-H226 lung; 89.4% with NCI-H322M lung; 75.7% in the experiment with HOP-62 NSCLC; 90.4% in the experiment on NCI-H460 lung; 54.1% in the experiment with HOP-92 NSCLC. Moreover, the growth is 37% with NCI-H522 lung; 93.6% with A549/ATCC NSCLC; 78% in the experiment on 786-0 renal; 72.6% in the experiment on COLO 205 colon; 72.6% in the experiment on DU-145 prostate; 24.8% in the experiment with K-562 leukemia. Further, the growth is 45.3% in the experiment with MALME-3M melanoma; 46.2% in the experiment with RXF 393 renal; 67.9% in the experiment on SF-268 CNS; 50.9% with SF-295 CNS; 63.5% in the experiment on SF-539 CNS; 38.2% in the experiment on UACC-257 melanoma. In the experiment with M14 melanoma, the growth is 16.5%.

Turning to `CN1CCN(c2ccc(Nc3nc(NCCCNC(=O)c4ccccc4)c4sccc4n3)cc2)CC1`, the growth in the experiment with NCI-H23 lung is 82.5%; with NCI-H226 lung it was 84.6%; with NCI-H322M lung, 84.2%; in the experiment with HOP-62 NSCLC it was 93.5%; with NCI-H460 lung it was 67.6%; in the experiment on HOP-92 NSCLC it was 69.3%. The growth was 91.5% with NCI-H522 lung; 72.5% in the experiment on A549/ATCC NSCLC; 24.9% in the experiment on 786-0 renal; 93.8% with COLO 205 colon; 75.5% with DU-145 prostate; 46.1% in the experiment on MALME-3M melanoma. In addition, the growth with MDA-MB-231 breast was 88.6%; in the experiment on RXF 393 renal it was 2.61% (active); in the experiment on SF-268 CNS, 77.6%; in the experiment with SF-295 CNS, 85.9%; with SF-539 CNS, -89.5% (active); in the experiment on UACC-257 melanoma it was 32.5%. Also, the growth in the experiment with M14 melanoma was 38.6%.

Regarding `COc1ccc2nc(Cl)c(-c3cc(-c4ccccc4)nc(N)n3)cc2c1`, the growth in the experiment on NCI-H23 lung is 37.7%; with NCI-H226 lung it was 27.1%; in the experiment on NCI-H322M lung, 60.7%; in the experiment with HOP-62 NSCLC, 40.8%; in the experiment with NCI-H460 lung, 3.53% (active); in the experiment with HOP-92 NSCLC it was 48.5%. Besides, the growth in the experiment with NCI-H522 lung is 46.8%; in the experiment on A549/ATCC NSCLC it was 72.7%; in the experiment on 786-0 renal it was 4.34% (active); in the experiment with COLO 205 colon, 53.7%; with DU-145 prostate, 33.3%; with K-562 leukemia it was 0.267% (active). In addition, the growth in the experiment on MALME-3M melanoma is 61%; in the experiment with RXF 393 renal, -19.8% (active); in the experiment on SF-268 CNS, 58.8%; in the experiment with SF-295 CNS it was 30.4%; with SF-539 CNS it was -45.6% (active); with UACC-257 melanoma, 71.6%. The growth with M14 melanoma was 44.1%.
